We go through 167 sequences from article PMC6212790, “How bacterial xenogeneic silencer rok distinguishes foreign from self DNA in its resident genome”.

In all, about 33,000 sequences were measured (“e-score”: median about -0.038, highest 2% from about 0.33 on). The sample as a whole holds a higher share of the highest values than the screen did.

The assay deals with T1, GST-Rok-C97-191 (Bacillus subtilis subsp. subtilis str. …, UniProt O34857 97-191).
T1 sequence: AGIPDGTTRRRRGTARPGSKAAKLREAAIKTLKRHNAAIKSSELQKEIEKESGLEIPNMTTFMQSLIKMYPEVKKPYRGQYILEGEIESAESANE
Nature of the assay: protein binding microarray; Rok is a gene silencer of Bacillus subtilis; high values mean tight binding. As to conditions: protein: recombinant; tags: GST (pTH5325, pDEST15-Magic modified); dsDNA, one strand shown. The gist of the method:
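Every oligonucleotide joins a 25-mer constant primer to a 35-mer variable part drawn from a de Bruijn sequence of order 10, so each non-palindromic 8-mer appears at least 32 times and each palindromic 8-mer 16 times. The preference for every 8-mer is reported as a unitless, rank-based enrichment score (E-score). This score spans 0.5 for the most favored 8-mer to −0.5 for the most disfavored.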
In the case of GATCCGAC, the binding signal is -0.0267 E-score.

For GGTATTTA, the binding signal was 0.342 E-score.

On to ATATGTTC, for which the binding signal came out at 0.238 E-score.

ATTTATAG: the binding signal came to 0.358 E-score.

Consider CGGCCGAG, for which the binding signal was -0.169 E-score.

AGAATTAC: the binding signal is 0.217 E-score.

On to AATTTTAG, for which the binding signal is 0.259 E-score.

As for GCCCACAA, the binding signal came to -0.0476 E-score.

For CTTTTGTA, the binding signal was 0.241 E-score.

On to ATGTAGTG, for which the binding signal was 0.163 E-score.

As for ACTAAGCA, the binding signal turned out to be 0.0291 E-score.

On to CATGTACA, for which the binding signal is 0.317 E-score.

For GTTCCTGA, the binding signal was -0.0326 E-score.

On to TAATAGTA, for which the binding signal was found to be 0.423 E-score.

As for CATGGAAA, the binding signal came out at 0.0212 E-score.

On to ACTTTCTC, for which the binding signal was found to be 0.0481 E-score.

Turning to AAAACTGC, the binding signal was found to be -0.0367 E-score.

With AACTACTA, the binding signal is 0.465 E-score.

With AAAAGACG, the binding signal worked out at 0.0272 E-score.

Take ATAGGTTA: the binding signal is 0.162 E-score.

Turning to GGAAACTA, the binding signal was 0.354 E-score.

ATTACTAC: the binding signal worked out at 0.407 E-score.

Take ATATATCG: the binding signal amounted to 0.366 E-score.

With GAAGAGGA, the binding signal was -0.151 E-score.

As to CCGACGTA, the binding signal was -0.0042 E-score.

In the case of CCGCCTAG, the binding signal is -0.149 E-score.

In the case of AGTTCTAC, the binding signal came to 0.386 E-score.

Regarding CATATAGC, the binding signal amounted to 0.127 E-score.

For the sequence ATTATGTA, the binding signal amounted to 0.354 E-score.

As for AATAGTTA, the binding signal came to 0.32 E-score.

For the sequence AATTTCTG, the binding signal stood at 0.128 E-score.

For the sequence ATAGCTAT, the binding signal was 0.402 E-score.

For TAGTGGGA, the binding signal is 0.119 E-score.

In the case of CTTATTTC, the binding signal came to 0.221 E-score.

As for GACAGGGA, the binding signal was -0.0489 E-score.

In the case of CGTTTATC, the binding signal was 0.231 E-score.

For CCTCGCTC, the binding signal worked out at -0.125 E-score.

AACGCCAG: the binding signal came out at -0.0768 E-score.

Turning to AATATTCG, the binding signal is 0.307 E-score.

For the sequence AGCATAAA, the binding signal amounted to 0.179 E-score.

Consider GACAACAA, for which the binding signal was -0.114 E-score.

With ACTACTCG, the binding signal was 0.159 E-score.

Regarding GCGTCCGA, the binding signal is -0.026 E-score.

Turning to CGCTTAGA, the binding signal worked out at -0.0215 E-score.

Consider AATCTACT, for which the binding signal came to 0.43 E-score.

For GAGCTGCC, the binding signal worked out at 0.0253 E-score.

ATTACGCC: the binding signal turned out to be -0.0244 E-score.

As to GTAATGAA, the binding signal was -0.0192 E-score.

Regarding ATCCCGTC, the binding signal is -0.181 E-score.

Regarding AGTTTGTA, the binding signal was 0.367 E-score.

As for GTAAATTA, the binding signal was determined as 0.378 E-score.

In the case of TCACTAGA, the binding signal is 0.155 E-score.

As for ATATTGTG, the binding signal is 0.214 E-score.

Take GTTATGTA: the binding signal is 0.292 E-score.

For ACTTTGGA, the binding signal is -0.0486 E-score.

Regarding ATAATGTG, the binding signal was 0.167 E-score.

In the case of AGCTAGTC, the binding signal came to 0.104 E-score.

With CAGCCTTA, the binding signal is -0.151 E-score.

In the case of AAGCGGGG, the binding signal came to -0.141 E-score.

On to ACGTTTTC, for which the binding signal was 0.12 E-score.

Consider CCATGCTA, for which the binding signal stood at 0.153 E-score.

ACGGTAGC: the binding signal was 0.0805 E-score.

Consider CTAGCTAC, for which the binding signal was found to be 0.163 E-score.

Turning to AAAAGCAA, the binding signal came to 0.148 E-score.

As to TACAACTA, the binding signal was 0.338 E-score.

In the case of ACACTAGT, the binding signal was 0.257 E-score.

On to ACTATCTC, for which the binding signal came out at 0.263 E-score.

Take CAGTATTA: the binding signal was 0.188 E-score.

For AAGTAAAC, the binding signal worked out at 0.116 E-score.

ATACAAAG: the binding signal is 0.17 E-score.

For the sequence ATTATTCA, the binding signal came to 0.199 E-score.

As to CAGTAATC, the binding signal is -0.0737 E-score.

Turning to ACTATATG, the binding signal worked out at 0.283 E-score.

As for ATTATCTA, the binding signal turned out to be 0.385 E-score.

In the case of CTACAGTA, the binding signal was 0.235 E-score.

In the case of ATATCTAA, the binding signal was found to be 0.351 E-score.

As to CTCTATTC, the binding signal worked out at -0.103 E-score.

As for AATTGCGG, the binding signal was found to be 0.0377 E-score.

Take AGAAGCTC: the binding signal stood at -0.0476 E-score.

Consider ACAGGTTC, for which the binding signal is -0.0931 E-score.

Take ATTTATGG: the binding signal worked out at 0.174 E-score.

As to CCATCTAC, the binding signal was determined as 0.213 E-score.

For the sequence GTAGTAAC, the binding signal came out at 0.307 E-score.

As to ACTATAGG, the binding signal is 0.148 E-score.

Regarding CGCATGAC, the binding signal came to -0.0389 E-score.

Take AGTAGTCA: the binding signal is 0.259 E-score.

On to AAATACTC, for which the binding signal is 0.205 E-score.

Regarding AAGTATGA, the binding signal is 0.179 E-score.

Turning to ATTATCTC, the binding signal was 0.0108 E-score.

AGTATAAA: the binding signal was 0.289 E-score.

For the sequence CATTTACA, the binding signal was 0.277 E-score.

As to CAATACTA, the binding signal was 0.217 E-score.

For the sequence GATGTAAA, the binding signal was determined as 0.164 E-score.

As to ATGCAAGC, the binding signal was determined as -0.0317 E-score.

With AGTACTGG, the binding signal was 0.0209 E-score.

On to AATTACCA, for which the binding signal is 0.33 E-score.

Turning to AGCGCTCA, the binding signal amounted to 0.00935 E-score.

As for TAAATGCA, the binding signal was found to be 0.289 E-score.

On to TTAGTAAA, for which the binding signal was 0.21 E-score.

With CACAAGTG, the binding signal is -0.00102 E-score.

Turning to GCTGGTTA, the binding signal was 0.0982 E-score.

On to CGCAACCG, for which the binding signal is 0.0123 E-score.

AATATATC: the binding signal was determined as 0.424 E-score.

For CTACTACC, the binding signal worked out at 0.363 E-score.

On to CTAGTTGA, for which the binding signal is 0.2 E-score.

As to ACTATTAG, the binding signal is 0.263 E-score.

ATATAATA: the binding signal amounted to 0.446 E-score.

GAGTAGAA: the binding signal is 0.279 E-score.

Consider CTTTGCGC, for which the binding signal was -0.101 E-score.

For the sequence ATAATTGC, the binding signal is 0.26 E-score.

As to AATAAATA, the binding signal amounted to 0.258 E-score.

For the sequence AGGTAGAA, the binding signal stood at 0.433 E-score.

In the case of AATTATAT, the binding signal amounted to 0.398 E-score.

As to CAGGAATG, the binding signal was found to be -0.083 E-score.

On to AATCTGGA, for which the binding signal is -0.12 E-score.

On to ACTCGGTA, for which the binding signal is 0.286 E-score.

For AATGTCGT, the binding signal was -0.087 E-score.

GTAAAATA: the binding signal worked out at 0.306 E-score.

Regarding ACTATACA, the binding signal is 0.302 E-score.

On to TATAACGA, for which the binding signal was 0.336 E-score.

In the case of TCCGCTCA, the binding signal was determined as -0.118 E-score.

On to ATTTGTAA, for which the binding signal was 0.203 E-score.

Turning to GTAATGTA, the binding signal was 0.339 E-score.

For the sequence ATAAACTC, the binding signal was 0.173 E-score.

Turning to CTTACGGC, the binding signal worked out at -0.196 E-score.

Take GCTATATA: the binding signal was determined as 0.355 E-score.

Regarding AATCGTGA, the binding signal stood at -0.118 E-score.

For CGATCGAA, the binding signal is 0.239 E-score.

Turning to AATAGAAC, the binding signal was 0.151 E-score.

On to GTATAACA, for which the binding signal came to 0.141 E-score.

On to CAATACCG, for which the binding signal was 0.121 E-score.

As to ACAAACTC, the binding signal worked out at 0.00994 E-score.

Take ACAGGCGG: the binding signal was determined as -0.187 E-score.

With ACATAGAT, the binding signal stood at 0.33 E-score.

With AAATAGTG, the binding signal is 0.215 E-score.

With CATTGGTA, the binding signal stood at 0.279 E-score.

Regarding CTATATAA, the binding signal is 0.359 E-score.

As to ATTCTAGC, the binding signal was determined as 0.249 E-score.

Regarding GTGTTACA, the binding signal was 0.168 E-score.

With GAGCTTGA, the binding signal was found to be -0.0815 E-score.

As to CCTTCTCC, the binding signal was -0.165 E-score.

For CTATAAAA, the binding signal was found to be 0.229 E-score.

With AAAGTACG, the binding signal was 0.192 E-score.

As for ACAGTAGT, the binding signal is 0.258 E-score.

For the sequence ATATATTG, the binding signal was found to be 0.419 E-score.

AATGTACA: the binding signal came out at 0.34 E-score.

Regarding ATTAACTG, the binding signal came out at 0.214 E-score.

As to CGTACTAC, the binding signal turned out to be 0.305 E-score.

Take GAAAACTA: the binding signal was 0.336 E-score.

Take ACGGCCAG: the binding signal was -0.104 E-score.

With TCGTAGAA, the binding signal is 0.236 E-score.

GAGAACTA: the binding signal was determined as 0.242 E-score.

For the sequence ATATTCTC, the binding signal came to 0.327 E-score.

As for ACTCATCT, the binding signal worked out at -0.0629 E-score.

As to CGTAGCCC, the binding signal worked out at -0.128 E-score.

Take CTTTCTTC: the binding signal was found to be 0.0829 E-score.

For the sequence AAAGATTA, the binding signal was 0.212 E-score.

In the case of TCAGGAGA, the binding signal is -0.166 E-score.

In the case of AGTTACAA, the binding signal was 0.163 E-score.

Consider TATATAGA, for which the binding signal is 0.397 E-score.

For the sequence ACCAACAT, the binding signal is 0.157 E-score.

CTGCGTAC: the binding signal is -0.112 E-score.

With AGCGGGAG, the binding signal came out at -0.145 E-score.

In the case of AAATGGTT, the binding signal was 0.177 E-score.

AGAAGTAT: the binding signal is 0.292 E-score.

For GGTCGACA, the binding signal was -0.101 E-score.

Turning to ACGGTCCT, the binding signal is -0.132 E-score.
